The campaign covered roughly 340,000 compounds. About 2,100 (0.62%) were called active.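 How the source made its calls: active means first-screen hits whose inhibition reached a set limit at any dose in the follow-up dose series; inconclusive means inhibition above the set first-screen limit but never retested; inactive means the rest.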 Not all results are given here. Measured potencies and affinities stand elsewhere.
Each molecule was assayed against Rac GTPase-activating protein 1 (Homo sapiens) (UniProt Q9H0H5) (assay: blockers of MgcRacGAP-driven Rac1 GTP hydrolysis – biochemical, ADP Hunter fluorescence, primary and confirmatory, confirmation (AID 624330;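 further: fluorescence reports GDP produced by GAP-driven GTP hydrolysis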)). Conditions: MgcRacGAP-stimulated Rac1 GTP hydrolysis, at 30 µM, stronger effect = higher value, GST-tagged Rac1 F28L mutant substrate.
Rac GTPase-activating protein 1 (Homo sapiens), sequence (Q9H0H5 whole entry, looked up): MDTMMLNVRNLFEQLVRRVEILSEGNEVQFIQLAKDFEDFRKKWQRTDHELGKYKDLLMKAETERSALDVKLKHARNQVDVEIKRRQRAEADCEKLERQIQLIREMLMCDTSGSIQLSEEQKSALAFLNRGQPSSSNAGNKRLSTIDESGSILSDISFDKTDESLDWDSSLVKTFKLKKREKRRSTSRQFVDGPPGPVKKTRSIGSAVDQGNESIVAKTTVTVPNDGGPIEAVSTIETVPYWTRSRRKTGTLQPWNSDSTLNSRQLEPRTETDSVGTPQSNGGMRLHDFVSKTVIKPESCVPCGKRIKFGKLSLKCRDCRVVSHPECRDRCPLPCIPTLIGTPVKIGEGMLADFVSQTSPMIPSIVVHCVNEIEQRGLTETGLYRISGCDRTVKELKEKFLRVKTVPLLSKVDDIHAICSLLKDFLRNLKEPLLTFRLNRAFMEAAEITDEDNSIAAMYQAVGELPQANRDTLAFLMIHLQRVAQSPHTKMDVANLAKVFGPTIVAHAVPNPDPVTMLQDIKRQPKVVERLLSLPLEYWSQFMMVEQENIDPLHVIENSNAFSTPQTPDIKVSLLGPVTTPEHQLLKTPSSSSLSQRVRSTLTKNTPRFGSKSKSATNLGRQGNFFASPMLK

inhibition, inactive:
COc1ccc(S(=O)(=O)N2CCN(c3ncccn3)CC2)cc1 -2.15%
COc1ccc(NC(=O)c2ccc(N3CCCC3=O)cc2)cc1Cl -8.17%
Cc1ccc(SCC(=O)Nc2ccc(N3CCOCC3)cc2)cc1 9.38%
Cc1ccc(Cn2ccc(NC(=O)c3noc4c3CCCC4)n2)cc1 -0.93%
Cc1cc(C(F)(F)F)nn1Cc1n[nH]c(=S)n1Cc1ccccc1 8.02%
CCC(O)CNC(=O)NC(=C(Cl)Cl)c1ccc(C)c(F)c1 (configuration not stated) -0.09%
O=C(N/N=C\c1cccc(Cl)c1)c1n[nH]c2c1CCCC2 2.96%
CCOC(=O)CNC(=O)C(=O)c1c(O)[nH]c2ccccc12 15.3%
Cc1ccc2c(COC(=O)C34CC5CC(CC(C5)C3)C4)cc(=O)oc2c1 0.94%
Cc1ccc(NCC(=O)c2ccccc2)cc1Cl 3.37%
Cc1ccc(S(=O)(=O)NC(=O)Nc2ccc(F)c(F)c2)cc1 8.4%
COc1cc(NC(=O)NS(=O)(=O)c2ccc(C)cc2)cc(OC)c1 4.34%
COc1ccc(N2CCN(CC(=O)c3c[nH]c4ccccc34)CC2)cc1 -4.34%
CNC(=O)CSc1nc2sccc2c(=O)n1-c1ccccc1 4.24%
CN(C)c1ccc(NC(=O)c2sc(SCC(=O)Nc3ccc(Br)cc3)nc2N)cc1 10.8%
COc1ccc(NC(=O)CSc2nc(N)c(C(=O)Nc3ccc(N(C)C)cc3)s2)cc1 16.4%
CCN(CC)C(=O)CSc1nc(N)c(C(=O)Nc2ccc(OC)cc2)s1 14%
Cc1nnc(SCC(=O)Nc2nccs2)s1 1.9%
Cc1cc(C)cc(OCC(=O)OCC(=O)NC2CC2)c1 -3.46%
CC(C)C(O)(C#CCN1CCCCC1)c1ccccc1 (configuration not stated) -1.57%
Cc1ccc(NC(=O)CSCC(=O)Nc2nnc(C3CC3)s2)cc1 7.27%
CCOC(=O)c1c(C)n(-c2ccc(C)cc2)c2ccc(OCC(O)CN3CCN(C)CC3)cc12 (configuration not stated) 5.99%
CCOC(=O)c1c(C)n(-c2ccc(C)cc2)c2ccc(OCC(O)CNCCCO)cc12 (configuration not stated) 14.9%
O=C(COC(=O)c1cc(=O)[nH]c(=O)[nH]1)NCc1ccccc1 3.71%
O=C(Nc1nnc(-c2ccncc2)s1)C1CCCO1 (configuration not stated) 2.37%
CC(C)CN(C(=O)COC(=O)c1cc(=O)[nH]c2ccccc12)c1c(N)n(Cc2ccccc2)c(=O)[nH]c1=O 4.11%
CCOc1ccc(OCC(O)CNC2CCN(Cc3ccccc3)CC2)cc1 (configuration not stated) 7.46%
COc1ccc(CNCC(O)COc2ccc(C(C)(C)c3ccccc3)cc2)cc1 (configuration not stated) 26.6%
CC(C)(c1ccccc1)c1ccc(OCC(O)CN2CCCC2)cc1 (configuration not stated) 9.77%
OC(CNCCc1ccccc1)COc1ccc(OCC(O)CNCCc2ccccc2)cc1 (configuration not stated) 8.04%
CCCCCC(=O)C(=O)c1ccc(O)cc1O -2.38%
O=C(NNC(=O)c1cccnc1)NC1CCCCC1 7.92%
CSc1cccc(NS(=O)(=O)c2cc(Br)cnc2N)c1 -1.74%
O=C(Nc1ccc(N2CCCCCC2)cc1)c1ccccc1Cl 20.3%
O=C(Nc1ccc(N2CCCCC2)cc1)c1ccccc1 36.6%
CC(=O)N1CCN(c2ccc(NC(=O)c3ccccc3C)cc2)CC1 9.24%
O=C(Nc1ccc(N2CCCCC2)cc1)c1ccc(F)cc1 4.29%
CC(c1ccncn1)N(C)C(=O)c1ccc2oc(Cc3ccccc3)nc2c1 (configuration not stated) 6.98%
CC1CCCCC1NC(=O)CN(C)S(=O)(=O)c1cccc2nsnc12 (configuration not stated) 9.08%
CCOc1ccc(/C=N/NC(=O)CN2CCCCC2)cc1OCC 10.1%
COc1ccc(/C=N/NC(=O)C(=O)N2CCCCCC2)cc1O 11.9%
COc1cc(/C=N/NC(=S)NCC2CCCO2)cc(OC)c1OC (configuration not stated) 7.93%
CCCOc1ccc(/C=N/NC(=O)CN2CCCCC2)cc1OCC 0.56%
COc1ccc(/C=N/NC(=O)C(=O)N2CCCC2)cc1OC 7.5%
COc1ccc(/C=N/NC(=S)NCC2CCCO2)cc1 (configuration not stated) 5.53%
S=C(NCc1ccco1)N/N=C/c1ccncc1 2.98%
S=C(NCc1ccco1)N/N=C/c1ccc(Cl)cc1 17.1%
Cc1ccc(C2CN(CCC(N)=O)C(=O)CO2)cc1 (configuration not stated) 3.49%
CC1CCCCC1NC(=O)CCCCCn1c(=S)[nH]c2ccsc2c1=O (configuration not stated) 6.67%
CC1=C([N+](=O)[O-])C(c2ccccc2C(F)(F)F)NC(=O)N1C (configuration not stated) 2.05%
COc1ccc2c(C)cc(SCC(=O)NC3CCCCC3)nc2c1 3.25%
O=C(CN1C(=O)COc2ccccc21)N1CCc2ccccc2C1 2.34%
O=C(NCCc1csc(-c2ccccc2)n1)c1ccc(Br)o1 9.81%
O=C(COC(=O)c1ccc(F)c(S(=O)(=O)N2CCOCC2)c1)NCc1ccc(Cl)cc1 -1.94%
N#CCCn1cc(C(=O)Nc2ccc([N+](=O)[O-])cc2)c(-c2cccs2)n1 4.36%
C[C@@H]1CN([C@H](C)CO)C(=O)c2cc(Br)cnc2O[C@@H]1CN(C)C(=O)c1ccccc1 14.7%
Cn1c(=O)cc(OCCCC(=O)NCCCN2CCN(Cc3ccccc3)CC2)c2ccccc21 2.96%
O=C(N/N=C/c1cccc(O)c1)C(=O)N1CCCCCC1 0.3%
C=CCOc1ccc(/C=N/NC(=O)C(=O)N2CCCCCC2)cc1OC 2.52%
O=C(NCC1CCCO1)C(=O)N/N=C/c1ccc(O)c(Cl)c1 (configuration not stated) 26.7%
COc1cc(/C=N/NC(=O)C(=O)NCC2CCCO2)cc(Cl)c1O (configuration not stated) 21.6%
CCN(Cc1nc(-c2ccc(C)cc2)no1)C(=O)c1ccco1 2.23%

Reference: PubChem BioAssay AID624330 (Southern Research Specialized Biocontainment Screening …, 2012)
